These results are taken from PubChem BioAssay AID2642 (Johns Hopkins Ion Channel Center, 2010).

Hit rate of the full screen: of about 310,000 compounds, about 3,900 (1.3%) were called active.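 Rule for the calls: active = compounds whose thallium flux B-score, printed positive for inhibition, exceeds three library SD while starting fluorescence stays within three; inactive = the rest.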 For the sample, actives were picked, then their nearest neighbours and some compounds at random.

Potassium voltage-gated channel subfamily KQT member 1 (Homo sapiens), sequence (P51787 whole entry, looked up): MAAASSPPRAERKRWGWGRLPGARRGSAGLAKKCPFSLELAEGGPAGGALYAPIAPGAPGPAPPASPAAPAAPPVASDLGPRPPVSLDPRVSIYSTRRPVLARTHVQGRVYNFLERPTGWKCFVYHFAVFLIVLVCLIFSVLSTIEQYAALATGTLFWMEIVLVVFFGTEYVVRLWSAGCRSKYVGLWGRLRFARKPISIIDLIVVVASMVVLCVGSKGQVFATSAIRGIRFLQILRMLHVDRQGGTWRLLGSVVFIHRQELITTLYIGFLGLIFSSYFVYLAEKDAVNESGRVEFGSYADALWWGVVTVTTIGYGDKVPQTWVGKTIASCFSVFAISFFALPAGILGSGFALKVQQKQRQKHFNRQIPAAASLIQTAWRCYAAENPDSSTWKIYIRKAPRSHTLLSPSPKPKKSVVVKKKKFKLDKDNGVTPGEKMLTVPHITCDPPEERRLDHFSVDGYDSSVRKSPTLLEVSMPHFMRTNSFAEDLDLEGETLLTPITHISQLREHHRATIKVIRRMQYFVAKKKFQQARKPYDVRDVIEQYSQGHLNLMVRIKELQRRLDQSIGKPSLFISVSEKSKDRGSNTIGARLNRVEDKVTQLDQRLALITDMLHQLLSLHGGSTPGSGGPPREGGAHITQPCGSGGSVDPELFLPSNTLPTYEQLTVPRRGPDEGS

This assay concerns the target Potassium voltage-gated channel subfamily KQT member 1 (Homo sapiens) (UniProt P51787). Description: KCNQ1 potassium current blockers – cell-based, thallium flux, high-throughput, primary screen (AID 2642).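 Note: channel opened by potassium depolarization with thallium stimulus after 20 min compound exposure.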 The settings on record: CHO-K1 KCNQ1, FluxOR thallium flux fluorescence, at 10 µM; hits give high values.
As to `COc1cc(/C=C(\C#N)c2nc3ccccc3[nH]2)ccc1O`, the B-score is 9 (active).

Take `CC1c2nc3ccccc3n2C(CC(=O)NCCCN2CCOCC2)C(=O)N1Cc1ccccc1` (stereo not drawn): the B-score entry was “inactive”.

On to `Cc1cccc(N2CCC(NCc3c(C(=O)N4CCCCC4)nc4c(C)cccn34)CC2)c1`, for which the B-score result is “inactive”.

`COc1ccc(-c2nn(-c3ccccc3)cc2C(=O)Nc2nc(CC(C)=O)ns2)cc1`: the B-score result was “inactive”.

For the compound `CC(C)(CCl)C(=O)Nc1ccc(Sc2ccc(F)cc2)cc1`, the B-score is 9 (active).

In the case of `CCOC(=O)C(C)Sc1nc2ccccc2c(=O)n1CC1CCCCC1` (stereo not drawn), the B-score is 7 (active).

For `COc1ccccc1N1CCN(C(=O)c2cn(-c3ccccc3)nc2-c2cccnc2)CC1`, the B-score result is “inactive”.

In the case of `C=CCn1c(Cn2nnc3ccccc32)nnc1SCC(=O)N/N=C/c1cc(Br)cc(OC)c1O`, the B-score result is “inactive”.

For `COC(=O)[C@@H](Cc1ccccc1)NC(=O)NCCc1ccccc1`, the B-score result is “inactive”.

On to `Cc1nc(-c2ccc(F)cc2)c(CC(=O)Nc2cccc(S(=O)(=O)N3CCOCC3)c2)s1`, for which the B-score entry is “inactive”.

Regarding `N#Cc1c(-c2ccccc2)c(-c2ccccc2)n[nH]c1=O`, the B-score entry was “inactive”.

With `C=CCn1c(-c2sc(-c3ccccc3)nc2C)n[nH]c1=S`, the B-score result was “inactive”.

Consider `Cc1cccc(N2CCN(C(=O)c3cc4c(=O)[nH]c5ccccc5c4n3C)CC2)c1C`, for which the B-score entry is “inactive”.

Turning to `COc1ccc(CCNC(=O)C(=O)NCC2OCCN2S(=O)(=O)c2ccc(OC)c(C)c2)cc1` (stereo not drawn), the B-score entry was “inactive”.

For the compound `Fc1cc(Br)ccc1NC(=S)Nc1cccnc1`, the B-score is 7 (active).

As to `Cc1nnc(SC(C(=O)c2ccccc2)c2ccccc2)[nH]c1=O` (stereo not drawn), the B-score entry is “inactive”.

For `CCC1=Nc2cc(C(=O)NCCN3CCCC3)ccc2Sc2ccc(C)cc21`, the B-score entry was “inactive”.

As to `Cc1ccc(-c2nn(-c3ccccc3)cc2/C=N/NC(=O)c2ccc3c(c2)OCO3)cc1`, the B-score was 6 (active).

As for `COCCNC(=O)C(c1ccc(O)cc1)N(C(=O)CCC(=O)Nc1nccs1)c1ccc(C)cc1` (stereo not drawn), the B-score entry is “inactive”.

For the compound `CCc1nnc(NC(=O)CSc2nnc(-c3ccncc3)n2Cc2ccccc2)s1`, the B-score result is “inactive”.

With `CCCc1ccc(-c2c(C)sc(NC(=O)c3ccnn3C)c2C#N)cc1`, the B-score entry was “inactive”.

Regarding `CN(Cc1ccccc1)C(=O)COC(=O)c1ccccc1Nc1ccccc1`, the B-score entry is “inactive”.

As to `O=C1NC(=Nc2ccc(Cl)cc2)SC1Cc1cccc(Cl)c1Cl` (stereo not drawn), the B-score entry is “inactive”.

With `Cc1ccc(S(=O)(=O)N(C)C)cc1NC(=O)COC(=O)c1c(C)noc1C`, the B-score entry was “inactive”.

As to `CC1CCCN(S(=O)(=O)c2ccc(N(C(=O)c3cnccn3)C(C(=O)NC3CCCCC3)c3cccs3)cc2)C1` (stereo not drawn), the B-score result is “inactive”.

Regarding `Cc1cc(N2C(=O)C(O)=C(C(=O)c3ccc(C)o3)C2c2ccc(OCc3ccccc3)cc2)no1` (stereo not drawn), the B-score result was “inactive”.

Take `Cc1ccc(C)c(N2CCN(C(=O)CCCn3c(=O)c4cccn4c4cccnc43)CC2)c1`: the B-score result was “inactive”.

For `COC(=O)c1sc(N2CCN(Cc3ccccc3)CC2)nc1N`, the B-score entry was “inactive”.

As to `COc1ccc(C(=O)Nc2sc(C)c(C)c2CN2CCOCC2)cc1`, the B-score entry was “inactive”.

Consider `Cc1onc(-c2ccccc2)c1C(=O)NNC(=S)NC(=O)c1ccc(F)cc1`, for which the B-score result was “inactive”.

Regarding `Cc1nn(CC(=O)NCCc2ccccc2)c(=O)c2cc3occc3n12`, the B-score entry is “inactive”.

For the compound `CCC(C)(C(=O)NC1CCCCC1)N(C)C(=O)c1ccc2c(c1)OCO2` (stereo not drawn), the B-score entry is “inactive”.

For the compound `CCc1cc(C(N)=O)c(NC(=O)c2ccc(OC)cc2)s1`, the B-score result is “inactive”.

Consider `Cc1ccccc1C(=O)NNC(=O)CN1C(=O)c2ccccc2C1=O`, for which the B-score entry was “inactive”.

Turning to `S=C(NCCc1ccccc1)Nc1ccccc1`, the B-score result is “inactive”.

Consider `O=C(CN1CCN(c2ccccn2)CC1)Nc1ccc(Br)cc1`, for which the B-score result is “inactive”.

With `O=C1N(c2ccccc2)C(=Nc2ccccc2)SC12CC2`, the B-score entry is “inactive”.

On to `C/C(N)=C(/C#N)C(=O)COC(=O)C1CCN(C(=O)c2ccc(Cl)cc2)CC1`, for which the B-score entry was “inactive”.

For the compound `N#Cc1c(/N=C/N2CCCC2)oc(-c2ccccc2)c1-c1ccccc1`, the B-score is 7 (active).

In the case of `COc1ccc(CC(=O)Nc2nc(-c3ccc(F)c(F)c3)cs2)cc1OC`, the B-score was 9 (active).

In the case of `COc1cccc(CN2CCN(Cc3ccc4cccc(F)c4n3)CC2CCO)c1` (stereo not drawn), the B-score result is “inactive”.

On to `c1ccc2c(NCC3CCCO3)nc(-c3ccncc3)nc2c1` (stereo not drawn), for which the B-score entry was “inactive”.

As for `Brc1ccc(C2CC(c3ccccc3)=Nc3ccccc3N2)cc1` (stereo not drawn), the B-score is 10 (active).

`COc1ccc(-c2oc3ncn(Cc4ccco4)c(=N)c3c2-c2ccc(OC)cc2)cc1`: the B-score is 9 (active).

As for `Cc1csc(NC(=S)Nc2cccc(Cl)c2)n1`, the B-score entry is “inactive”.

As to `CCCCNCc1ccc(SC)cc1`, the B-score result is “inactive”.

`CN1C(=O)c2cccc3c(N)ccc(c23)C1=O`: the B-score entry was “inactive”.

As for `Cc1cc(C)cc(NC(=O)CCN2C(=O)c3ccccc3C2=O)c1`, the B-score entry is “inactive”.

As to `CCOC(=O)/C(C#N)=C/c1ccc(N2CCN(Cc3ccccc3)CC2)cc1`, the B-score result was “inactive”.

On to `CCOC(=O)c1sc(=S)n2c1[nH]c(=O)c1ccc(C(=O)OC)cc12`, for which the B-score result is “inactive”.

For `N#C/C(=C/c1ccc(N2CCOCC2)o1)C(=O)N1CCOCC1`, the B-score result was “inactive”.

For the compound `Cc1ccc(S(=O)(=O)N2CCN(CC(=O)N/N=C/c3ccc(Br)s3)CC2)cc1`, the B-score entry is “inactive”.

As for `COc1ccc2c(c1)c(=O)c(C(=O)c1ccc(Cl)cc1)cn2CC(=O)Nc1ccc(F)cc1`, the B-score result was “inactive”.

On to `CC(=O)c1ccc(NC(=O)C2CCCN2S(=O)(=O)c2cccs2)cc1` (stereo not drawn), for which the B-score result is “inactive”.

In the case of `COCCOC1CCN(C(=O)c2ccc(OC)c(OC3CCN(C(C)C)CC3)c2)CC1`, the B-score entry is “inactive”.

For the compound `COc1cccc(-c2cnc(OC(C)(C)C)nc2OC(C)(C)C)c1`, the B-score was 8 (active).

For `COc1ccc(/C=C(\C#N)c2c[nH]c3ccccc23)cc1`, the B-score result is “inactive”.

For the compound `CC(/C=C/c1ccccc1)=N\NC(=O)C1CC1(C)c1ccccc1` (stereo not drawn), the B-score is 9 (active).

As to `Fc1ccc2[nH]c3c(N4CCSCC4)ncnc3c2c1`, the B-score was 8 (active).

As for `CC(=O)N/C(=C/c1ccc(Cl)cc1)C(=O)NCCc1c[nH]c2ccccc12`, the B-score entry is “inactive”.

As to `CCCCCCOC(=O)NCC(O)c1ccccc1` (stereo not drawn), the B-score entry was “inactive”.

`CCOc1ccc(CN(Cc2ccco2)C(c2cccs2)c2nnnn2C(C)(C)C)cc1` (stereo not drawn): the B-score is 7 (active).

With `CCCc1cc(=O)[nH]c(SCC(=O)Nc2sc3c(c2C#N)CCCC3)n1`, the B-score result was “inactive”.

As for `COc1ccccc1C1SCCN1C(=O)c1ccc([N+](=O)[O-])cc1` (stereo not drawn), the B-score result was “inactive”.

`O=C(NC(Nc1nc2ccc([N+](=O)[O-])cc2s1)(C(F)(F)F)C(F)(F)F)c1ccccc1`: the B-score was 8 (active).

Turning to `CCCCSCCCNC(=O)C1CCC(CNS(=O)(=O)c2ccc(NC(C)=O)cc2)CC1` (stereo not drawn), the B-score result is “inactive”.

Turning to `CCSc1nsc(NC(=O)Nc2ccccc2OC)n1`, the B-score result is “inactive”.

With `O=C(CSc1ccc(-c2cccs2)nn1)Nc1ccccc1F`, the B-score entry is “inactive”.

Take `O=C(Nn1c(SCc2ccc([N+](=O)[O-])cc2)nc2ccccc2c1=O)c1ccc(F)cc1`: the B-score is 9 (active).

In the case of `CCN(CC)CCN(C(=O)c1ccc(N2C(=O)CCC2=O)cc1)c1nc2cc3c(cc2s1)OCO3`, the B-score result was “inactive”.

On to `CN1CCN(C(CNS(=O)(=O)c2cccs2)c2cccnc2)CC1` (stereo not drawn), for which the B-score result was “inactive”.

As to `O=C(COC(=O)/C(=C/c1cccs1)c1cccs1)NCc1ccccc1Cl`, the B-score is 7 (active).

In the case of `Cc1cccc(NC(=O)c2cc([N+](=O)[O-])ccc2N2CCN(C)CC2)c1`, the B-score entry is “inactive”.

For the compound `Fc1ccccc1COc1cccc2cccnc12`, the B-score entry was “inactive”.

For the compound `S=C(NCCc1ccccc1)NCC1CCCO1` (stereo not drawn), the B-score entry was “inactive”.

In the case of `COc1ccccc1C1CC(=O)n2c(nc(-c3ccccc3)c2-c2ccccc2)S1` (stereo not drawn), the B-score is 7 (active).

As to `CCOC(=O)c1oc2ccccc2c1NC(=O)c1cccs1`, the B-score result was “inactive”.

Consider `COc1ccc(NC(=O)c2cnc(NS(=O)(=O)c3ccccc3)nc2)cc1`, for which the B-score entry is “inactive”.

For the compound `CC(=O)NNC1=Nc2ccccc2N(C)C(C)C1` (stereo not drawn), the B-score entry is “inactive”.

Turning to `N#Cc1cccc(Nc2c3c(nc4ccccc24)CCCC3)c1`, the B-score result is “inactive”.

For `CCOC(=O)c1sc(=NC(=O)c2ccc(Br)cc2)n(C)c1C`, the B-score result was “inactive”.

As to `CCn1c(/C=C/Nc2ccccc2)[n+](CC)c2ccc(C(=O)OCC(F)(F)F)cc21`, the B-score was 9 (active).

`Cc1ccc(C(=O)c2c(NC(=O)c3ccncc3)sc3c2CCCC3)cc1`: the B-score entry is “inactive”.

On to `CC1=NN(C(C)C)C(=O)C1`, for which the B-score entry is “inactive”.

On to `COCCn1c(SCC(=O)Nc2cc(OC)ccc2OC)nc2c(c1=O)SC(C)C2` (stereo not drawn), for which the B-score result was “inactive”.

With `Cc1csc(NC(=O)C2=COCCO2)n1`, the B-score entry was “inactive”.

`CC(=O)NCc1ccc(S(=O)(=O)NC2CCN(Cc3ccccc3)CC2)cc1`: the B-score entry was “inactive”.

Take `O=c1c2c(nc3cc(-c4cccc(Cl)c4)[nH]n13)CCCC2`: the B-score result was “inactive”.

For the compound `Cc1ccc(-c2nn(-c3ccccc3)cc2CN(Cc2ccccc2)C(=O)CCC(=O)O)o1`, the B-score entry is “inactive”.

Regarding `O=C(NNC(=S)NC(=O)c1cn(-c2ccccc2)nc1-c1ccccc1)c1ccncc1`, the B-score was 6 (active).

As for `Cc1nn(-c2ncc(C(F)(F)F)cc2Cl)c(=O)n1-c1ccccc1`, the B-score entry was “inactive”.

`O=C(Nc1ccc2c(c1)OCCO2)C(c1ccc(F)cc1)N1CCCCC1` (stereo not drawn): the B-score result was “inactive”.

For the compound `CCC(CC)C(=O)N1CCN(c2cccc(C)c2C)CC1`, the B-score result is “inactive”.

For `O=C(NCc1ccccc1Cl)C1CCN(S(=O)(=O)c2cccc3nonc23)CC1`, the B-score entry was “inactive”.

Turning to `COc1cccc(NC(=O)CN(C)C(=O)CSCc2nc3scc(-c4cccs4)c3c(=O)[nH]2)c1`, the B-score result was “inactive”.

As to `Cc1cc(=O)n2nc(N3CCCC(C(=O)NCc4ccc(Cl)cc4)C3)sc2n1` (stereo not drawn), the B-score entry was “inactive”.

With `O=C(O)Cc1ccc(NC(=O)Nc2cccc3ccccc23)cc1`, the B-score result was “inactive”.

On to `CCC(C)[C@H](NC(=O)N1c2ccccc2NC(=O)[C@@H]1C(C)C)C(=O)N[C@@H](Cc1ccccc1)C(=O)O` (stereo partly drawn), for which the B-score result was “inactive”.

Regarding `CCOC(=O)C1CCN(C(=O)C2(NC(=O)Nc3cccc(F)c3)CCCCC2)CC1`, the B-score entry was “inactive”.

As to `O=C(O)c1ccc(OCC2CCCO2)cc1` (stereo not drawn), the B-score result was “inactive”.

`CC1CCC2(CC1)NC(=O)N(CC(=O)c1cccn1C)C2=O` (stereo not drawn): the B-score was 7 (active).

With `Cc1cc([N+](=O)[O-])ccc1NC1CCCC1`, the B-score result is “inactive”.

Consider `CC12CN(NC(=O)c3ccc(Cl)cc3)C3(C#N)CC1CCC23C` (stereo not drawn), for which the B-score entry was “inactive”.
